Measurements as given in PubChem BioAssay (NCI).
This is part of a sample that, as a whole, favours compounds with a hit. Of some 83,000 tested, about 20% had one in any assay.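 Method: cells in 96-well plates; compound added at one concentration; 48 h incubation; percent growth measured; values under 10 scored active.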 Active and inactive are the calls of the source.

System: HL-60(TB) leukemia
Test: NCI-60 one-dose screen, 48 h (100 = growth as untreated, 0 = no growth, -100 = all killed)
Conditions: 10 µM unless noted

Row | Structure (SMILES) | growth
1 | CC(C)C1=C[C@@]23CC[C@H]4[C@](C)(COCCC#N)CCC[C@]4(C)[C@H]2C[C@@H]1[C@@H]1[C@H]3[C@@H](OCCC#N)CC[C@@H]1OCCC#N | -42.7% (active)
2 | Cn1ccnc1C(=O)/C=C/c1ccccc1 | 8.05% (active)
3 | Cc1ccc(-c2nc3nc(-c4ccc(Br)cc4)nc(N4CCCNCC4)c3o2)cc1 | -47.3% (active)
4 | CNCCCNc1ccnc2cc(Cl)ccc12 | -25% (active)
5 | O=C(O)c1ccc(NC(=O)c2ccc(Nc3ccnc(C(F)(F)F)c3)cc2)cc1 | 97.4% (inactive)
6 | COc1ccc(/C=N/NC(=O)Cn2c(-c3ccc(S(C)(=O)=O)cc3)nc3cc(Cl)ccc32)cc1 | -51.6% (active)
7 | C=C(C)[C@@H]1C[C@@H]2Cc3cc(Cl)ccc3N1O2 | -8.6% (active)
8 | COc1ccc2c(c1)C(=O)/C(=C/c1ccc([N+](=O)[O-])s1)O2 | -10.7% (active)
9 | O=C1CSC(c2ccccc2O)N1c1nnc(Cn2cnnc2)o1 (stereo not given) | 61.1% (inactive)
10 | N#Cc1ncc(-c2ccc(C(F)(F)F)cc2)c(NCc2cc(C(F)(F)F)cc(C(F)(F)F)c2)n1 | -0.911% (active)
11 | O=C1CS/C(=N\Nc2cc(=O)[nH]c3ccccc23)N1c1ccccc1 | 96.2% (inactive)
12 | N=C(N)c1ccc(-c2ccc(-c3ccc(Cl)cc3Cl)s2)cc1 | -45.1% (active)
13 | CCOc1ccccc1NC(=O)c1cc2ccccc2cc1O | 48.8% (inactive)
14 | CCN(CC)CCNc1ccc([N+](=O)[O-])c2sc3cc(Cl)ccc3c(=O)c12 | 54.7% (inactive)
15 | CCCCN1C(=O)/C(=c2\sc3n(c2=O)NC2C(N=3)N(CC)C(=O)N2CC)c2ccccc21 (stereo not given) | 21.3% (inactive)
16 | COc1ccc2c(c1)/C(=N/c1n[nH]c(=S)s1)C(=O)N2 | 61.6% (inactive)
17 | C[Se]C(=O)CC1=C2C=C(F)C=CC2/C(=C\c2ccc(S(C)=O)cc2)C1C (stereo not given) | -40% (active)
18 | Brc1ccc([I+]c2ccc(Br)cc2)cc1 | -25.6% (active)
19 | CN(C)c1ccc(/C=C\C2=[N+](C)c3ccccc3C2(C)C)cc1 | 22.9% (inactive)
20 | C/C=C1/CN(CCCCC)CC[C@H]1C(=O)c1cc2ccccc2[nH]1 | 90.6% (inactive)

Row | Structure (SMILES) | growth
21 | O=C(O)c1cccc2c1Cc1cc([N+](=O)[O-])ccc1-2 | 120% (inactive)
22 | CC(C)n1cc(C2=C(c3cccc4ccccc34)C(=O)NC2=O)c2cc(Br)ccc21 | 54.1% (inactive)
23 | COc1ccc2sc(N(Cc3cccnc3)C(=O)c3ccc(C#N)cc3)nc2c1 | 63.4% (inactive)
24 | COc1ccc2nc3cc(Cl)ccc3c(NCCNc3c4ccc(Cl)cc4nc4ccc(OC)cc34)c2c1 | -75% (active)
25 | O=C(Cc1ccccc1Nc1c(Cl)cccc1Cl)NN1C(=O)/C(=C/c2ccc(Br)cc2)SC1=S | 101% (inactive)
26 | COc1ccc(-c2cc(-c3ccc(N(C)C)cc3)c(C#N)c(N3CCCC3)n2)cc1 | 67.2% (inactive)
27 | COc1ccc(S(=O)(=O)NCCCNc2nccc(-c3c(-c4ccc(F)cc4)nc4sccn34)n2)cc1 | 70.4% (inactive)
28 | CC1CCCN(CCCCOc2ccc(-c3ccc(C#N)cc3)cc2)C1 (stereo not given) | 92.6% (inactive)
29 | CC/C(=C(/c1ccc(Cl)cc1)c1ccc(OCCN(CC)CC)cc1)c1ccc(OC)cc1 | 33.3% (inactive)
30 | COc1ccc(/C=C(\C#N)n2nnc3ccc(Cl)cc32)cc1 | 86.6% (inactive)
31 | O=C1NC(=Nc2ccc(S(=O)(=O)Nc3nccs3)cc2)S/C1=C\c1coc2ccccc2c1=O | 107% (inactive)
32 | O=C1NC(=O)/C(=C/c2ccc3nccc(-c4ccncc4)c3c2)S1 | -32.1% (active)
33 | N#CCCCCCCCCCCC#N | 98.7% (inactive)
34 | COC1OC(CO)C(OC)C(O)C1O (stereo not given) | 103% (inactive)
35 | Cn1c(O)c(C(/C=C/c2ccccc2)=Nc2ccccc2N)c(=O)n(C)c1=O | -39.4% (active)
36 | O=C(CN1CCN(c2ccc(Cl)cc2)CC1)N1CCN(c2nnc(-c3ccc(Cl)cc3)c(-c3ccc(Cl)cc3)n2)CC1 | 41.4% (inactive)
37 | O=[N+]([O-])c1ccc(/C=C/C=C/c2ccccc2)c(Cl)c1 | 91.9% (inactive)
38 | CC(C)[N+]1(C)C2CC[C@@H]1CC(OC(=O)C(CO)c1ccccc1)C2 (stereo not given in full) | 107% (inactive)
39 | CC(=O)Oc1ccc(N2C(=O)C(Cl)=C(Nc3cccc(C(F)(F)F)c3)C2=O)cc1 | 96.5% (inactive)
40 | O=C(/C=C/C(=O)c1ccccc1)c1ccccc1 | 57.3% (inactive)
